Measurements as given in the supplement of paper PMC6522484.
± gives the standard deviation of the averaged measurements.

Tests used:
DLD1 [1] = experiment: cell viability (CellTiter-Glo) relative to plate median (fraction of plate median); higher = more viable cells; details: 5 µM; treatment time 24 h; reporter: 7TFP
Procedure, shortened: (§1)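 Colorectal cancer cells stably transduced with lentiviral TCF/Wnt firefly luciferase reporters were seeded in 384-well plates and dosed 24 h later with library compounds at a final 5 µM for 24 h. Firefly luciferase or CellTiterGlo luminescence was then read on a Tecan F500 from parallel plates. Signals were normalised per well to the plate median without log transformation, additively in webcellHTS2, and averaged over two independent replicates.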

HCT116 = experiment: as above; details: 5 µM; treatment time 24 h; reporter: TCF4/Wnt
Procedure, shortened: as §1

SW480 [2] = experiment: as above; details: 5 µM; treatment time 24 h; reporter: 7TFP
Procedure, shortened: as §1

DLD1 [3] = experiment: TCF/Wnt firefly luciferase reporter signal relative to plate median (fraction of plate median); higher = higher Wnt reporter signal; details: 5 µM; treatment time 24 h; reporter: 7TFP
Procedure, shortened: as §1

SW480 [4] = experiment: as above; details: 5 µM; treatment time 24 h; reporter: 7TFP
Procedure, shortened: as §1

Row | SMILES | cell viability (DLD1 [1]) | cell viability (HCT116) | cell viability (SW480 [2]) | TCF/Wnt firefly luciferase reporter signal (DLD1 [3]) | TCF/Wnt firefly luciferase reporter signal (SW480 [4])
1 | CC1NC(=O)CNC1=O (stereo not given) [cyclo(alanylglycyl)] | 0.883 ± 0.05 | 0.918 ± 0.051 | 0.925 ± 0.054 | 0.947 ± 0.012 | 1 ± 0.1
2 | CN1CCN2c3ccccc3Cc3ccccc3C2C1 (stereo not given) | 1.03 ± 0.053 | 1.08 ± 0.071 | 1.07 ± 0.021 | 1.04 ± 0.083 | 1.08 ± 0.071
3 | Nc1ncnc2c1ncn2[C@@H]1O[C@H](CO)[C@@H](O)[C@@H]1O | 0.9735 ± 0.0078 | 1.01 ± 0.021 | 0.975 ± 0.034 | 1.08 ± 0.064 | 1.05 ± 0.05
4 | C=CCCCCCCCCC(=O)O | 1.03 ± 0.072 | 1.08 ± 0.13 | 1 ± 0.022 | 1.01 ± 0.025 | 1 ± 0.037
5 | CN1CC(=O)N2[C@H](c3ccc4c(c3)OCO4)c3[nH]c4ccccc4c3C[C@@H]2C1=O | 0.995 ± 0.079 | 1.08 ± 0.028 | 0.995 ± 0.021 | 0.973 ± 0.081 | 0.941 ± 0.098
6 | NC(=O)N(CCc1ccccc1)CCc1ccccc1 [N, N-Bis(2-phenylethyl)urea] | 1.08 ± 0.085 | 1.01 ± 0.014 | 1.06 ± 0.021 | 1.03 ± 0.028 | 0.946 ± 0.077
7 | CC1(C)S[C@@H]2[C@H](N3C(=O)[C@@H](c4ccccc4)NC3(C)C)C(=O)N2[C@H]1C(=O)O | 1.05 ± 0.079 | 1.055 ± 0.0071 | 1.08 ± 0.071 | 1.15 ± 0.042 | 1.09 ± 0.014
8 | CCN(CC)CCOC(=O)C(Cc1cccc2ccccc12)CC1CCCO1 (stereo not given) | 1.095 ± 0.0071 | 1.02 ± 0.034 | 1.02 ± 0.033 | 0.874 ± 0.072 | 1.22 ± 0.37
9 | COC(=O)C(N)CS (stereo not given) | 0.972 ± 0.054 | 0.965 ± 0.092 | 1 ± 0.036 | 0.836 ± 0.039 | 0.91 ± 0.03
10 | CCOC(=O)CCCCCCCCCCCCC1C=CCC1 (stereo not given) | 0.9375 ± 0.005 | 0.949 ± 0.07 | 0.965 ± 0.05 | 0.869 ± 0.034 | 0.873 ± 0.073
11 | CC1(C)C=Cc2cc3ccc(=O)oc3cc2O1 | 0.979 ± 0.087 | 1 ± 0.043 | 1.04 ± 0.042 | 1.21 ± 0.13 | 1.165 ± 0.0071
12 | C1CCN2C[C@@H]3C[C@@H](CN4CCCC[C@@H]34)[C@H]2C1 | 1.08 ± 0.12 | 1.04 ± 0.021 | 1.05 ± 0.021 | 1.16 | 0.948 ± 0.053
13 | COC(=O)[C@H]1[C@H]2C[C@H]3c4[nH]c5ccccc5c4CCN3C[C@@H]2CC[C@@H]1O | 0.988 ± 0.06 | 0.984 ± 0.066 | 1.06 ± 0.014 | 1.01 ± 0.039 | 1.06 ± 0.028
14 | CC(=O)Oc1cc(-c2coc3cc(OC(C)=O)c(OC(C)=O)c(OC(C)=O)c3c2=O)cc(OC(C)=O)c1OC(C)=O | 1 ± 0.015 | 1.09 ± 0.2 | 0.998 ± 0.018 | 1.09 ± 0.17 | 0.95 ± 0.1
15 | CCCCNS(=O)(=O)c1ccccc1 [N-butylbenzenesulphonamide (AB2)] | 0.978 ± 0.19 | 1 ± 0.022 | 0.964 ± 0.052 | 0.908 ± 0.13 | 0.919 ± 0.14
16 | CC1(C)NC(=O)N(c2ccc([N+](=O)[O-])c(C(F)(F)F)c2)C1=O | 1.05 ± 0.084 | 0.983 ± 0.052 | 1 ± 0.042 | 1.02 ± 0.014 | 0.961 ± 0.044
17 | CN(Cc1cnc2nc(N)nc(N)c2n1)c1ccc(C(=O)N[C@@H](CCC(=O)O)C(=O)O)cc1 | 0.475 ± 0.1 | 1.055 ± 0.0071 | 1.1 | 0.739 ± 0.3 | 1.07 ± 0.064
18 | COc1ccc([C@@H]2CC(=O)c3c(O)cc(O)cc3O2)cc1O | 1.01 ± 0.014 | 0.93 ± 0.052 | 0.9885 ± 0.0092 | 1.02 ± 0.11 | 0.982 ± 0.04
19 | CC1(C)C=CC(=O)[C@@]2(C)C1CC(=O)[C@]1(C)C2CC[C@@]2(C)[C@H](c3ccoc3)OC(=O)C3OC321 (stereo not given in full) | 1 ± 0.012 | 0.71 ± 0.61 | 0.998 ± 0.018 | 0.99 ± 0.029 | 0.854 ± 0.13
20 | CC(CCc1ccccc1)NCC(O)c1ccc(O)c(C(N)=O)c1 (stereo not given) | 1.01 ± 0.12 | 1.08 ± 0.014 | 0.943 ± 0.044 | 0.935 ± 0.012 | 0.939 ± 0.046
21 | N[C@H](Cc1ccccc1)C(=O)O | 1.03 ± 0.066 | 1.07 ± 0.064 | 1.01 ± 0.078 | 1.17 ± 0.05 | 1 ± 0.15
22 | C[C@@H]1CC[C@@]2(OC1)O[C@H]1C[C@H]3[C@@H]4CC=C5C[C@@H](O)CC[C@]5(C)[C@H]4CC[C@]3(C)[C@H]1[C@@H]2C | 1.01 ± 0.14 | 0.973 ± 0.025 | 0.93 ± 0.046 | 0.89 ± 0.063 | 0.998 ± 0.06
23 | CC(C(=O)O)c1ccc(C(=O)c2cccs2)cc1 (stereo not given) | 1.01 ± 0.021 | 1.025 ± 0.0071 | 1.02 ± 0.014 | 0.996 ± 0.021 | 0.999 ± 0.072
24 | NC(=O)N1c2ccccc2CC(=O)c2ccccc21 | 0.9 ± 0.09 | 0.847 ± 0.09 | 1.03 ± 0.014 | 1.06 | 1.1 ± 0.14
25 | O=[N+]([O-])c1cccc2cn[nH]c12 | 1.015 ± 0.0071 | 0.987 ± 0.076 | 0.962 ± 0.047 | 1.1 ± 0.042 | 1.14 ± 0.021
26 | CCOC(=O)n1ccn(C)c1=S | 0.985 ± 0.05 | 1.12 | 1.01 ± 0.035 | 0.9725 ± 0.0021 | 1.04 ± 0.014
27 | CC(=O)c1c2c(c(C)n1-c1ccccc1C(=O)O)C(=O)c1c(O)cccc1C2=O [Bhimamycin D] | 1.02 ± 0.048 | 0.863 ± 0.025 | 0.969 ± 0.072 | 1.05 ± 0.11 | 1.08 ± 0.042
28 | CC1(C)C(=O)C=CC2(C)C1C=CC1(C)C2CCC2(C)C(c3ccoc3)OC(=O)C3OC312 (stereo not given) | 1.07 ± 0.042 | 1.1 ± 0.13 | 1.05 | 1.01 ± 0.1 | 0.964 ± 0.094
29 | CO/N=C(\C(=O)N[C@@H]1C(=O)N2C(C(=O)O)=C(CSc3nc(=O)c(O)nn3C)CS[C@H]12)c1csc(N)n1 | 1.06 ± 0.071 | 1.06 ± 0.071 | 0.98 ± 0.071 | 1.1 ± 0.14 | 0.96 ± 0.057
30 | C[C@@]12C[C@@]3(O)O[C@@H](O1)[C@]1(COC(=O)c4ccccc4)[C@H]3C[C@@]12O[C@@H]1O[C@H](CO)[C@@H](O)[C@H](O)[C@H]1O | 1.06 ± 0.014 | 0.887 ± 0.12 | 1.015 ± 0.0071 | 0.941 ± 0.052 | 1.01 ± 0.21
